About 830 (0.38%) of roughly 220,000 compounds were called active. These entries were drawn from the full list. Measured potencies and affinities stand elsewhere. Values without a mark were called inactive.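 Rule for the calls: active = compound inhibiting the enzyme by more than half at any dose during confirmatory dose-response retesting; inconclusive = strong single-dose inhibitors picked by rank but not retested; inactive = the rest.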
biological target: Leucine aminopeptidase (Plasmodium falciparum (isolate 3D7)) (UniProt Q8IL11); test: P. falciparum M17LAP inhibitors, primary screen, biochemical, fluorogenic H-Leu-NHMec substrate, 1536-well (AID 1619); settings: recombinant M17LAP, H-Leu-NHMec fluorogenic kinetic assay; at 30 µM; active compounds read high;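 note: plate controls were full reaction with DMSO carrier for no effect and no enzyme background for full effect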
Sequence (Q8IL11 whole entry, looked up): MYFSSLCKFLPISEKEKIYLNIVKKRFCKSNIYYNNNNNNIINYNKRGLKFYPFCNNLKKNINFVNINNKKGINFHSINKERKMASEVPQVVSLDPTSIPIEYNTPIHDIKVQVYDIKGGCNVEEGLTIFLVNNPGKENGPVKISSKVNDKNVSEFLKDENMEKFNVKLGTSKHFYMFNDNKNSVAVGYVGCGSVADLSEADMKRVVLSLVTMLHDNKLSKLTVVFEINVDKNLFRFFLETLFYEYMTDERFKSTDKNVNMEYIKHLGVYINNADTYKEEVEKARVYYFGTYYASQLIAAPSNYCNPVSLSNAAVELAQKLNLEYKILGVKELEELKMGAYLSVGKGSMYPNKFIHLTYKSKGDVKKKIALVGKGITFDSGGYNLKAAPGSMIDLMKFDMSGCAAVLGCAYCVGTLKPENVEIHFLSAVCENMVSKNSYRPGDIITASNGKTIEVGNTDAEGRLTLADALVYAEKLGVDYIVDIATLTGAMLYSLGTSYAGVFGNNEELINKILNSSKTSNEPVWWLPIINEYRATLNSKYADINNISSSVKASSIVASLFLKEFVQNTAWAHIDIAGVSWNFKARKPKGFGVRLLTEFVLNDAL

SMILES | inhibition
CC1=CCC2C(=O)N(c3ccc(Br)cc3C)C(=O)C2C1 (centres undefined) | -2.62%
COc1cc(C(=O)O)cc(NC(=O)c2cccs2)c1OC | 27%
CC(NS(=O)(=O)c1ccccc1)C(c1cccs1)N1CCOCC1 (centres undefined) | 3.6%
CCOc1ncccc1C(=O)OCC(=O)NCc1ccc2c(c1)OCO2 | -8.27%
O=C(COC(=O)c1cccc(S(=O)(=O)N2CCOCC2)c1)Nc1ncc(C(F)(F)F)cc1Cl | 4.29%
C/C(CC(=O)Nc1cc(C)ccn1)=N\NC(=O)c1cccc(C)c1 | 36.6%
C/C(CC(=O)Nc1cc(C)ccn1)=N\NC(=O)C(=O)Nc1cccc(C)c1 | 17.6%
c1ccc(CSc2ncnc3c2cnn3-c2ccccc2)cc1 | 6.75%
CC(=O)CSc1ncnc2c1cnn2-c1ccccc1 | -3.85%
O=C1N/C(=C/c2cccn2-c2ccccc2)C(=O)N1Cc1ccccc1F | 2.46%
O=C(O)c1cccc(-n2cccc2/C=C2\NC(=O)N(Cc3ccc(F)cc3)C2=O)c1 | 14.1%
COc1ccc(C(=O)OCC(=O)Nc2nc3c(F)c(F)c(F)cc3s2)cc1OC | -4.12%
CCOc1ccccc1OCC(=O)Nc1nnc(COC)s1 | -14%
COc1ccc(-c2c[nH]c(=O)[nH]c2=O)cc1OC | 7.18%
COc1ccc(-c2cc(=O)[nH]c(=O)[nH]2)cc1 | 6.04%
COc1ccc(-c2cn(-c3cccc(C)c3)c(=O)[nH]2)cc1OC | 12.5%
COc1cccc(-c2cc(=O)[nH][nH]2)c1 | -0.06%
Cn1nc(-c2ccc(NCCO)c([N+](=O)[O-])c2)c2ccccc2c1=O | -6.44%
Cc1nn(-c2ccccn2)c(N)c1N=O | 13.8%
O=C(CN1C2=NCCCN2c2ccccc21)c1cccs1 | -10.1%
CCN1C(=O)/C(=C/c2cccs2)SC1=Nc1ccc(OC)cc1 | -1.72%
CC(C)c1ccc(OCC(=O)Nc2cccc(C(=O)Nc3ccccc3C(=O)O)c2)cc1 | 5.28%
COc1ccc(OCC(=O)Nc2cccc(C(=O)Nc3ccccc3C(=O)O)c2)cc1 | 37%
Cc1cc2nc(SC(C)C(=O)O)[nH]c2cc1C (centres undefined) | 19.5%
CC(Sc1nc2ccccc2[nH]1)C(=O)O (centres undefined) | 4.99%

SMILES | inhibition
COc1ccc(-n2nc(N)c3c(=O)oc(N(C)C)nc32)cc1 | 3.39%
COC(=O)c1cccc(CN2C(=O)SC(Nc3ccc(C)cc3)C2=O)c1 (centres undefined) | 2.69%
Cc1ccc(NC2SC(=O)N(Cc3cccc(C(=O)O)c3)C2=O)c(C)c1 (centres undefined) | -1%
Cc1ccc(N(CC(N)=O)C2SC(=O)N(Cc3ccccc3)C2=O)cc1 (centres undefined) | 8.98%
COC(=O)c1cccc(CN2C(=O)SC(Nc3ccccc3)C2=O)c1 (centres undefined) | 2.34%
O=C(O)CN1C(=O)SC(Nc2ccccc2)C1=O (centres undefined) | 15.1%
NC(=O)CN(c1ccccc1)C1SC(=O)N(Cc2ccccc2)C1=O (centres undefined) | -3.19%
O=C1Nc2ccccc2S/C1=C/c1cccs1 | 4.97%
CCCCCCOc1cccc(N)c1 | -6.2%
COc1ccc(S(=O)(=O)N(CC(=O)N/N=C/c2cccs2)c2cc(C)cc(C)c2)cc1OC | -9.62%
Cc1ccc(O)c(CNn2cnnc2)c1 | -3.08%
C/C(=N\O)c1oc2ccc3c(C)cc(=O)oc3c2c1C | 2.81%
COc1nc(N(CC(N)=O)S(=O)(=O)c2ccccc2)nc(C)c1Cl | -8.61%
Cc1ccc(-n2nnnc2CN2CCCCC2)cc1 | -0.54%
COC(=O)c1scc(C)c1N/N=C(\C)c1cc(F)c(Cl)cc1F | -1.99%
Cn1ncc(Cl)c1C(=O)N/N=C/c1cc2c(cc1[N+](=O)[O-])OCO2 | 10.6%
CCCc1ncc(C(O)c2ccc(OC)cc2)n1C (centres undefined) | -6.37%
Cc1ccc(Oc2ccc(NC(=O)CSc3n[nH]c(N)n3)cc2)cc1 | -7.16%
Cc1ccc(CNC(=O)CSc2n[nH]c(N)n2)cc1 | 16.9%
Cc1ccc(NC(=O)CN(C)C(=O)CSc2nc(C)cs2)cc1 | -4.97%
Cc1ccc(NC(=O)CN(C)C(=O)CSc2nc3ccccc3o2)cc1 | 3.63%
CCn1ncc(/C=N\NC(=O)c2ccc3c(c2)c(C)c(C)n3Cc2ccccc2)c1C | 8%
Cc1c(C(=O)N2CCN(Cc3ccc4c(c3)OCO4)CC2)cccc1[N+](=O)[O-] | 11.8%
COc1ccc(Nc2nc(C(=O)N3CCc4cc(OC)c(OC)cc4C3)cs2)cc1 | -3.32%
COc1ccc(NC(=O)COC(=O)c2ccco2)c([N+](=O)[O-])c1 | -7.81%

SMILES | inhibition
CN(Cc1cnccn1)C(=O)CC1C(=O)NCCN1Cc1c(F)cccc1Cl (centres undefined) | 4.09%
CCc1ccc(C(=O)NC(C(=O)O)C(C)C)cc1 (centres undefined) | 56.2%
CCCCc1ccc(NC(=O)N[C@@H](CC(C)C)C(=O)O)cc1 | -4.28%
CCCCCOc1ccc(C(=O)NC(C(=O)O)C(C)C)cc1 (centres undefined) | 46.7%
CCCCc1ccc(NC(=O)N[C@@H](C)C(=O)O)cc1 | -2.39%
CCCCc1ccc(NC(=O)C(C)CC)cc1 (centres undefined) | 4.63%
CCc1ccc(NC(=O)N[C@H](C(=O)O)C(C)CC)cc1 (some centres undefined) | -1.8%
CC(C)(C)NC(=O)CN(Cc1ccc(F)cc1)C(=O)Cn1nnc(-c2ccc(F)cc2)n1 | 2.63%
Cc1cccc(OCCCOc2cccc3cccnc23)c1C | -0.78%
C[C@@H](C(=O)N1CCN(C(=O)OC(C)(C)C)CC1)n1cc(CCC(=O)O)nn1 | 3.71%
Cc1ccc(SCCn2nc(C(=O)O)c3ccccc3c2=O)cc1 | 11.2%
Cc1cccc(NS(=O)(=O)c2ccc3c(c2)NC(=O)CC(=O)N3)c1 | 0.82%
Cc1ccccc1C(=O)Nc1sc2c(c1C(=O)O)CCC2 | 25.7%
COc1ccccc1NC(=O)c1c(NC(=O)CCC(=O)O)sc2c1CCCCC2 | 12%
CCOc1ccccc1NC(=O)c1c(NC(=O)CCC(=O)O)sc2c1CCCCC2 | 3.19%
CCOC(=O)c1ccc(NC(=O)c2c(NC(=O)CCC(=O)O)sc3c2CCCCC3)cc1 | 4.02%
COc1ccc(NC(=O)c2c(NC(=O)CCC(=O)O)sc3c2CCCCC3)cc1 | 46%
O=C(Nc1sc2c(c1C(=O)O)CCCCC2)c1ccccc1 | 54.2%
O=C(NCCC(c1ccccc1)c1ccccc1)c1cnccn1 | -1.23%
COc1ccc(C)cc1NC(=O)C(OC(=O)CNC(=O)c1ccc(Br)cc1)c1ccccc1 (centres undefined) | -14.5%
CN(C)S(=O)(=O)c1ccc(NC(=O)Cn2ccsc2=N)cc1 | 0.8%
c1ccc(-c2nc(NCC3CCCO3)c3oc4ccccc4c3n2)cc1 (centres undefined) | -4.77%
Cc1noc(C)c1COc1ccc(C(=O)OCC(=O)Nc2ccc3c(c2)OCO3)cc1 | 4.59%
COc1ccc2[nH]c(C)c(CCNC(=S)Nc3ccc(F)cc3)c2c1 | -5.1%
O=C(Cn1cc2c(n1)CCCC2)N1CCc2ccccc21 | 3.11%

SMILES | inhibition
COc1ccccc1N1CC(C)C(=O)NC1=S (centres undefined) | 8%
Cc1ccccc1C(=O)NNC(=S)NC(=O)c1ccc(Cl)cc1Cl | 90.7%
Cc1ccccc1C(=O)NC(=S)NCC(=O)c1ccccc1 | 0.75%
Cc1ccccc1C(=O)NNC(=S)NC(=O)c1cccnc1 | 80.7%
Cc1onc(-c2ccccc2)c1C(=O)NNC(=S)NC(=O)c1ccc(Br)cc1 | 44.1%
Cc1ccccc1C(=O)NCC(=O)NNC(=S)NC(=O)c1ccccc1C | 63.2%
Cc1onc(-c2ccccc2)c1C(=O)NC(=S)NNC(=O)c1ccc(O)cc1 | 14.3%
Cc1ccc(NC(=O)CN(c2ccccc2)S(=O)(=O)N(C)C)cc1 | -5.3%
CCOC(=O)c1cnc2c(C(F)(F)F)cccc2c1N1CCOCC1 | 6.02%
C/C(CC(=O)N(C(C)C)C(C)C)=N\NC(=O)COc1ccc(Cl)cc1Cl | 7.13%
Cc1ccc(C(=O)Nc2ccc3cn[nH]c3c2)cc1S(=O)(=O)N1CCCCC1 | 4.67%
CCOC(=O)NC(=O)CSc1nnnn1-c1ccccc1 | 0.74%
OCC(O)C1OC(Nc2ccc(Cl)cc2)C(O)C1O (centres undefined) | 2.43%
Cc1nn(S(=O)(=O)c2cccc([N+](=O)[O-])c2)c(C)c1Br | 10.8%
Cc1ccc(NC(=O)COC(=O)Cn2c(C)csc2=O)cc1C | 4.89%
Nc1n[nH]c(N)c1N=Nc1ccc(Cl)cc1Cl | 47.6%
Cc1[nH]nc(N)c1N=Nc1ccc(Br)cc1 | -1.99%
Nc1n[nH]c(C2CC2)c1N=Nc1ccc(Cl)cc1 | 18.4%
Nc1n[nH]c(N)c1N=Nc1ccc2c(c1)OCO2 | -3.08%
COc1ccc(N=Nc2c(N)n[nH]c2N)cc1 | 9.88%
Nc1nn(-c2ccccc2)c(N)c1N=Nc1ccccc1 | -19.2%
Nc1nn(-c2ccccc2)c(N)c1N=Nc1cccc(F)c1 | -3.61%
COC(=O)c1ccccc1N=Nc1c(N)n[nH]c1N | 12.4%
Cc1ccc(S(=O)(=O)N2CCOCC2)cc1NC(=O)CN1CCN(c2ccc(O)cc2)CC1 | -10.2%
